In the supplement of paper PMC10849652:
Of roughly 8,800 targets only a part is listed; those with a hit were picked by preference. About 0.5% of all pairs of compound and target were hits. Unmarked numbers belong to inactive results.

How the values were obtained:
Assay in all cases: log2 fold change, soluble protein after heating vs DMSO (PISA); higher = thermal stabilisation; K562 lysate, 10 uM; active = over 0.2 and 3.5 SD of the protein, either way, in both replicates (recomputed)
nilotinib = compound: Cc1cn(-c2cc(NC(=O)c3ccc(C)c(Nc4nccc(-c5cccnc5)n4)c3)cc(C(F)(F)F)c2)cn1 [nilotinib]
Summary of the method: (§1)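 Quantification was by TMTpro 16plex LC-MS/MS with equalised channel sums, applied to the supernatant after 21,000xg for 90 min. Samples were crude K562 extract at 1 mg/mL protein in PBS pH 7.4 with 1 mM MgCl2, treated with 10 μM compound for 30 min, heated for 3 min across 48°C-58°C, pooled and brought to 0.5% NP-40 at 4°C. Values are log-two fold changes in thermal stability relative to solvent controls, from duplicates.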

[1] = compound: Cc1nc(Nc2n[nH]c3c2CN(C(=O)N[C@H](CN(C)C)c2ccccc2)C3(C)C)c2sccc2n1
Summary of the method: as §1

dasatinib = compound: Cc1nc(Nc2ncc(C(=O)Nc3c(C)cccc3Cl)s2)cc(N2CCN(CCO)CC2)n1 [dasatinib]
Summary of the method: as §1

[2] = compound: Cc1ncc(-c2ccnc(Nc3ccc(S(C)(=O)=O)cc3)n2)n1C(C)C
Summary of the method: as §1

[3] = compound: Cn1cc(-c2ccc3c(c2)CCN3C(=O)Cc2cccc(C(F)(F)F)c2)c2c(N)ncnc21
Summary of the method: as §1

quisinostat = compound: Cn1cc(CNCC2CCN(c3ncc(C(=O)NO)cn3)CC2)c2ccccc21 [quisinostat]
Summary of the method: as §1

tipifarnib = compound: Cn1cncc1[C@@](N)(c1ccc(Cl)cc1)c1ccc2c(c1)c(-c1cccc(Cl)c1)cc(=O)n2C [tipifarnib]
Summary of the method: as §1

[4] = compound: NC(=O)Nc1cc(-c2cccc(F)c2)sc1C(=O)N[C@H]1CCCNC1
Summary of the method: as §1

[5] = compound: NC(=O)c1cnc(N[C@@H]2CCCC[C@@H]2N)nc1Nc1cccc(-n2nccn2)c1
Summary of the method: as §1

[6] = compound: NC1(c2ccc(-c3nc4ccn5c(=O)[nH]nc5c4cc3-c3ccccc3)cc2)CCC1
Summary of the method: as §1

[7] = compound: NCC(=O)Nc1ccc(-n2nc(C(F)(F)F)cc2-c2ccc3c(ccc4ccccc43)c2)cc1
Summary of the method: as §1

vorinostat = compound: O=C(CCCCCCC(=O)Nc1ccccc1)NO [vorinostat]
Summary of the method: as §1

silmitasertib = compound: O=C(O)c1ccc2c(c1)nc(Nc1cccc(Cl)c1)c1ccncc12 [silmitasertib]
Summary of the method: as §1

[8] = compound: O=C1NC(=O)C(c2cnc3ccccn23)=C1c1cn2c3c(cc(F)cc13)CN(C(=O)N1CCCCC1)CC2
Summary of the method: as §1

entospletinib = compound: c1cn2cc(-c3ccc4cn[nH]c4c3)nc(Nc3ccc(N4CCOCC4)cc3)c2n1 [entospletinib]
Summary of the method: as §1

UniProt Q9UPW0, sequence (Q9UPW0 whole entry, looked up): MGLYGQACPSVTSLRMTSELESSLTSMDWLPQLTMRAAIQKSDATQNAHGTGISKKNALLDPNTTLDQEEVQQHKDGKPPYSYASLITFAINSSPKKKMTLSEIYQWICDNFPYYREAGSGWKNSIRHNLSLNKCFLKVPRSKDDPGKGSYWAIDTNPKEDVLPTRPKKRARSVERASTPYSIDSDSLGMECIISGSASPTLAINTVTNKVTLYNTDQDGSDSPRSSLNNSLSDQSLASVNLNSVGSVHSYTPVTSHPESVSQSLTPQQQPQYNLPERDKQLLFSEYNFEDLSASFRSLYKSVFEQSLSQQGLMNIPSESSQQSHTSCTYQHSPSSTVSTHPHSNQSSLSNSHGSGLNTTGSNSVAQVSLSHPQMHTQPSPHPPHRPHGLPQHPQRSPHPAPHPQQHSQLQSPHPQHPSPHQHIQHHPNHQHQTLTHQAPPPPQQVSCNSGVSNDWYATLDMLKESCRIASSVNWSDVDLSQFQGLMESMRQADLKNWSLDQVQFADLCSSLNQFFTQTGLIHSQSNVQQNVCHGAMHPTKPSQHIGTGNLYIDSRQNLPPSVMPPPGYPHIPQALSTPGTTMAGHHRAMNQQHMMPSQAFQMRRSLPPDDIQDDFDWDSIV
UniProt O75616, sequence (O75616 whole entry, looked up): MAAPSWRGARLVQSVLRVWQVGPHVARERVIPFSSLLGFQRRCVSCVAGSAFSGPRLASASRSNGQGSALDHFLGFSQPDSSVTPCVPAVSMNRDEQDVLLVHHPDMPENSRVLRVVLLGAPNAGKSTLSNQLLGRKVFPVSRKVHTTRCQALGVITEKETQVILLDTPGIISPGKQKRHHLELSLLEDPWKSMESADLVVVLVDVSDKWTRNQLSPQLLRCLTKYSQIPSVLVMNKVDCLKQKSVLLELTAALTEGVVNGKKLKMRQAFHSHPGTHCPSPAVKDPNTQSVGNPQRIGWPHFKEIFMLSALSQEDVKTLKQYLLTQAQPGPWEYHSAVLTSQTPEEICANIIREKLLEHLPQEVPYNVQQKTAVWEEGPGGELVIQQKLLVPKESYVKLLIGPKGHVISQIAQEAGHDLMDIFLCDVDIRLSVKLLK
UniProt Q9UK97, sequence (Q9UK97 whole entry, looked up): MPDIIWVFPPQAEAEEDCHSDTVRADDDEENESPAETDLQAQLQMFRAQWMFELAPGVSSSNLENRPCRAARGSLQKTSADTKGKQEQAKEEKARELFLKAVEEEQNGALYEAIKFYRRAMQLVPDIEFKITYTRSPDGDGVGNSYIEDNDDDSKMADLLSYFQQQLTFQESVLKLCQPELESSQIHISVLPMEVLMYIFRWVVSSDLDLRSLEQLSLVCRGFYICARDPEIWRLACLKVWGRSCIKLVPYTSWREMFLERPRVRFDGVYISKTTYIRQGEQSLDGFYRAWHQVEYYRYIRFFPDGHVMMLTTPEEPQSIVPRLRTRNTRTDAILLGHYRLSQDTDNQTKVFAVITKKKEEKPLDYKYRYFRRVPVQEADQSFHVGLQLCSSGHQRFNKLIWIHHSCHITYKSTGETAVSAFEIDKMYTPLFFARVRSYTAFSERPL
UniProt Q14318, sequence (Q14318 whole entry, looked up): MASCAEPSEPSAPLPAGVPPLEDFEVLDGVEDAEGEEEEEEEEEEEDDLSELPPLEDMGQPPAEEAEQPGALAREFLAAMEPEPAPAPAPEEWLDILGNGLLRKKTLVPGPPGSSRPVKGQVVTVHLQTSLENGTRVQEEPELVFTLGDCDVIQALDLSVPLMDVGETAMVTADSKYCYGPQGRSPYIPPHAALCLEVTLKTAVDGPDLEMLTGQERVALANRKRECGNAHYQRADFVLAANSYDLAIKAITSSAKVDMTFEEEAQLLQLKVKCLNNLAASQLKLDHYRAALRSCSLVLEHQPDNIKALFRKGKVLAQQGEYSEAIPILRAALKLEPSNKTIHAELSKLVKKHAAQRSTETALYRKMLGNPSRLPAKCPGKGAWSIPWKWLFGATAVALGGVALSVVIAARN
UniProt Q5T0N5, sequence (Q5T0N5 whole entry, looked up): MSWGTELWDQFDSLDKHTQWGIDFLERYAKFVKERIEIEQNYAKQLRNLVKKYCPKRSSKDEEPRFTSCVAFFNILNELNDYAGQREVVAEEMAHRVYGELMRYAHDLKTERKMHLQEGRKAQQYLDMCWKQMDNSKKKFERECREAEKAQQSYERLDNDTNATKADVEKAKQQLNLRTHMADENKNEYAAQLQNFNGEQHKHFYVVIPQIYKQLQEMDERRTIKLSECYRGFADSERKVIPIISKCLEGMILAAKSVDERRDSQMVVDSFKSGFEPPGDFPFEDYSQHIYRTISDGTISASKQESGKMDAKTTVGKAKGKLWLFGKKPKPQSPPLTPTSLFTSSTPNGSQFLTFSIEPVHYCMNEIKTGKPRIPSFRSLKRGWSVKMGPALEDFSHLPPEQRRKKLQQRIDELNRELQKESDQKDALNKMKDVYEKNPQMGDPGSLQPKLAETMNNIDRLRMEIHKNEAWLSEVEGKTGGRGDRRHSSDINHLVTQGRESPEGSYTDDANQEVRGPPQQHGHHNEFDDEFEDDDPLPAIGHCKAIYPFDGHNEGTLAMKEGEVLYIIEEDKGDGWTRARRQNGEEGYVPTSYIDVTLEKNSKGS
UniProt P41567, sequence (P41567 whole entry, looked up): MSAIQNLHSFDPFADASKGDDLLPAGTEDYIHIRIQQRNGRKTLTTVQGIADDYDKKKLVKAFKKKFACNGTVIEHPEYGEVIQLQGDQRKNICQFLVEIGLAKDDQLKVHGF
UniProt P51114, sequence (P51114 whole entry, looked up): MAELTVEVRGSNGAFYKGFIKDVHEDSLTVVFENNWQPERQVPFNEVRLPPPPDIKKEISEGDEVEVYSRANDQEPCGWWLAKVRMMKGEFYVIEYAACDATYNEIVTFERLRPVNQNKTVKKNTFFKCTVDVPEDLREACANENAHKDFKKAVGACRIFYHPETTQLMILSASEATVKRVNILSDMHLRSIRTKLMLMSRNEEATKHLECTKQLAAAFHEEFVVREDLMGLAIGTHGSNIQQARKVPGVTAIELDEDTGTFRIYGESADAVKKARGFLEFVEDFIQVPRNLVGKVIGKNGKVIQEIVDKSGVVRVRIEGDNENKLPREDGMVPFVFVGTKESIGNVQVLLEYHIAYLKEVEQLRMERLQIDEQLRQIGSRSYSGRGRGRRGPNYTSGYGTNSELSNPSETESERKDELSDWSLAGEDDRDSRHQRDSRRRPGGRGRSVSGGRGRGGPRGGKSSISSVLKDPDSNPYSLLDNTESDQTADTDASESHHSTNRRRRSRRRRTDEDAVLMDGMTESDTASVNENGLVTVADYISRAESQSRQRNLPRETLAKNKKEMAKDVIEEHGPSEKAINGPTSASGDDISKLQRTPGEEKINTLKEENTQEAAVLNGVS
UniProt Q06547, sequence (Q06547 whole entry, looked up): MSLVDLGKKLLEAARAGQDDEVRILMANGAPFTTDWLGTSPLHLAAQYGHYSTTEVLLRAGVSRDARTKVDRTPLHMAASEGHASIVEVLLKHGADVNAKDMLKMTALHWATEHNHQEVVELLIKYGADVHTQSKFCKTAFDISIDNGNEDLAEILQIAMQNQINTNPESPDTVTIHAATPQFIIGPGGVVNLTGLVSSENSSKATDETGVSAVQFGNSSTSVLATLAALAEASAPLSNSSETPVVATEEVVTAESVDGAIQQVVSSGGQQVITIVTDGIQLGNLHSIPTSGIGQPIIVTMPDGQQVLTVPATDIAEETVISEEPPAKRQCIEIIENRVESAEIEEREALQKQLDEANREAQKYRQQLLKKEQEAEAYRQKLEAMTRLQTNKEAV
UniProt Q9H6S3, sequence (Q9H6S3 whole entry, looked up): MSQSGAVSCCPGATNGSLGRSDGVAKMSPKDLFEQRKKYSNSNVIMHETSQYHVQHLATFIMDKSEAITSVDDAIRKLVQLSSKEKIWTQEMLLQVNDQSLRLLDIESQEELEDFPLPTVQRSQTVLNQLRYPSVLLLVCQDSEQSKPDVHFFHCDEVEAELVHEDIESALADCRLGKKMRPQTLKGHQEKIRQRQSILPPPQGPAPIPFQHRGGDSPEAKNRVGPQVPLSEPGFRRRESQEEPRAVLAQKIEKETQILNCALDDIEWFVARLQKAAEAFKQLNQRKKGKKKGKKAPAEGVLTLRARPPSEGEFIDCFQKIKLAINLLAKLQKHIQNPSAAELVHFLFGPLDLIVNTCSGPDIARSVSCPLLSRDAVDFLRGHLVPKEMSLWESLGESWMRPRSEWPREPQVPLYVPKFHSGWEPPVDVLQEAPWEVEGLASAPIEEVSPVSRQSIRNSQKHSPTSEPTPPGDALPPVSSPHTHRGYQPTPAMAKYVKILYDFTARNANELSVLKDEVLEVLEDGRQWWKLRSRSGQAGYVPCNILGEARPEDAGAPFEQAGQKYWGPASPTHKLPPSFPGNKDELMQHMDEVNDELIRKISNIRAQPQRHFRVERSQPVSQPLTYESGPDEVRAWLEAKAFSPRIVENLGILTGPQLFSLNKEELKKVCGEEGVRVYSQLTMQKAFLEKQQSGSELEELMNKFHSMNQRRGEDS
UniProt P48507, sequence (P48507 whole entry, looked up): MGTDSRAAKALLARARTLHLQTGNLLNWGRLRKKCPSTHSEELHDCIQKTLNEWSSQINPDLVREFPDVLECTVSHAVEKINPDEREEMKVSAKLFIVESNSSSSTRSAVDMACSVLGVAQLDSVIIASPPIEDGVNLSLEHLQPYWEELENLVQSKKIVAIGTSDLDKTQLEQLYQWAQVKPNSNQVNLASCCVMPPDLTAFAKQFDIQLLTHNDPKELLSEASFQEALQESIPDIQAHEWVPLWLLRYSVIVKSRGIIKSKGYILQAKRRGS
UniProt Q8TF64, sequence (Q8TF64 whole entry, looked up): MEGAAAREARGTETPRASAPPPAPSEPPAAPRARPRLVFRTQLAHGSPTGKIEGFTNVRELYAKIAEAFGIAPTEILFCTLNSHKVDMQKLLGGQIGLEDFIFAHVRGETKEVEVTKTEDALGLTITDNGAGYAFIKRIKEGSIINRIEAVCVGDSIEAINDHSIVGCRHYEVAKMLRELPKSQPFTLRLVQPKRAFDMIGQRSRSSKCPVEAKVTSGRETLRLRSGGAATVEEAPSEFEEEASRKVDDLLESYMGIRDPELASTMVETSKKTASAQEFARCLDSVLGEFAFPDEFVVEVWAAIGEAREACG

Target | log2 fold change (nilotinib) | log2 fold change [1] | log2 fold change (dasatinib) | log2 fold change [2] | log2 fold change [3] | log2 fold change (quisinostat) | log2 fold change (tipifarnib) | log2 fold change [4] | log2 fold change [5] | log2 fold change [6] | log2 fold change [7] | log2 fold change (vorinostat) | log2 fold change (silmitasertib) | log2 fold change [8] | log2 fold change (entospletinib)
FECH isoform 2 (UniProt P22830) | 0.796 | 0 | 0.353 | 0.364 | 0.009 | 0.333 | -0.007 | -0.013 | 0.139 | 0.053 | -0.185 | -0.401 | -0.03 | -0.021 | 0.977
FMNL1 isoform 3 (UniProt O95466) | -0.174 | -0.043 | -0.13 | -0.135 | 0.009 | -0.047 | -0.038 | -0.051 | 0.012 | -0.042 | 0.051 | -0.292 (active) | -0.01 | 0.071 | -0.066
FOXJ3 (UniProt Q9UPW0) | 0.156 | -0.053 | -0.013 | -0.008 | -0.063 | -0.055 | -0.017 | 0.042 | 0.017 | -0.115 | -0.016 | -0.24 (active) | 0.114 | 0.019 | 0.022
EPB41 (UniProt P11171) | -0.01 | 0.024 | 0 | -0.007 | 0.031 | 0.039 | 0.011 | 0.003 | 0.012 | 0.003 | -0.046 | 0.035 | 0.007 | -0.034 | 0
EEF1A1, A0A087WVQ9 | 0.124 | 0.012 | 0.006 | 0.044 | 0.002 | -0.025 | -0.001 | 0.024 | 0.013 | 0.016 | -0.025 | -0.541 (active) | -0.002 | -0.022 | 0.015
FXR1 (UniProt P51114) | -0.139 | 0.031 | 0.028 | -0.011 | 0.018 | -0.057 | -0.005 | 0.024 | -0.001 | -0.047 | -0.006 | -0.257 (active) | 0.045 | -0.041 | 0.023
FKBP8 isoform 2 (UniProt Q14318) | -0.019 | -0.055 | -0.056 | 0.014 | 0.011 | -0.21 | -0.005 | 0.067 | 0.02 | 0.005 | 0.024 | -0.219 (active) | 0.001 | -0.028 | 0.018
FBXO9 (UniProt Q9UK97) | -0.076 | 0.003 | 0.059 | 0.02 | 0.021 | -0.045 | -0.092 | 0.177 | 0.127 | 0.127 | -0.154 | -0.135 | 0.009 | -0.046 | -0.188
FNBP1L (UniProt Q5T0N5) | -0.076 | 0.03 | -0.131 | 0.007 | -0.051 | -0.068 | -0.016 | 0.018 | -0.004 | 0.025 | 0.001 | -0.373 (active) | 0.102 | -0.041 | 0.017
GIPC3 (UniProt Q8TF64) | 0.183 | -0.602 (active) | -0.071 | 0.097 | -0.009 | -0.309 | -0.067 | 0.134 | 0.045 | 0.016 | – | -0.336 | 0.044 | -0.007 | -0.017
EED, A0A5F9ZI63 | -0.019 | 0.035 | -0.022 | -0.005 | -0.027 | 0 | 0.006 | 0.026 | -0.006 | -0.015 | -0.022 | -0.227 (active) | 0.043 | -0.018 | 0.009
GABPB1 (UniProt Q06547) | -0.008 | 0.012 | -0.051 | -0.023 | 0.05 | -0.036 | 0.007 | 0.031 | 0.05 | 0.033 | 0 | -0.299 (active) | 0.008 | -0.052 | -0.004
GAMT (UniProt Q14353) | -0.017 | 0.022 | 0.03 | 0.129 | -0.025 | -0.043 | -0.137 | 0.024 | -0.016 | -0.002 | -0.046 | -0.423 (active) | -0.008 | -0.049 | -0.001
DVL2 (UniProt O14641) | -0.03 | -0.003 | -0.114 | 0.027 | -0.063 | -0.13 | -0.027 | 0.102 | 0.236 | -0.097 | -0.056 | 0.33 (active) | 0.049 | 0.078 | -0.015
ERAL1 (UniProt O75616) | 0 | -0.001 | 0.01 | 0.003 | 0.018 | -0.078 | -0.027 | 0.083 | -0.052 | 0.008 | -0.013 | -0.103 | 0.044 | -0.044 | -0.083
EPS8L2 (UniProt Q9H6S3) | -0.011 | 0.05 | 0.051 | -0.121 | 0.053 | 0.013 | 0.013 | 0.058 | -0.01 | 0.013 | – | 0.017 | -0.019 | 0.026 | 0.33 (active)
EIF1 (UniProt P41567) | 0.126 | 0.084 | 0.001 | 0.142 | -0.03 | 0.133 | 0 | -0.018 | -0.076 | -0.032 | -0.032 | 0.12 | -0.024 | 0.036 | 0.028
GCLM (UniProt P48507) | -0.03 | 0.016 | -0.033 | 0.013 | 0.027 | 0.016 | 0.007 | 0 | -0.005 | -0.005 | 0.007 | -0.277 (active) | -0.013 | 0.032 | 0.021
